Bioassay records from PubChem BioAssay.
Most compounds without a hit are left out; they make up all but 2.4% or so of the library.
C diff growth: inhibitors of Clostridium difficile growth; AID 1259249; 86,000 compounds, 0.25% hits; Clostridium difficile clinical isolate growth, OD600, 24 h; active compounds read low; growth activity, negative = inhibition, % at 16 µg/mL (by protocol);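 active = mean growth activity at or below -80% and every replicate also at or below -80%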;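 note: 0% = DMSO wells and -100% = levofloxacin 16 µg/mL wells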
Pf Dd2 growth: P. falciparum Dd2 growth inhibition. 94,000 compounds, 2.3% hits. SYBR Green, 72 h; active compounds read low. activity change, % at 10 µM; in the data active = activity change below about -80%
* hit, by the source's call; x = not tested or not shown; ! = a repeat was not active.

SMILES	C diff growth	Pf Dd2 growth
COc1ccc(NC(=O)N[C@@H]2CC[C@@H](CCn3cc(-c4ccccc4F)nn3)O[C@@H]2CO)cc1	-2	-2
CCC(=O)N1C[C@@H](C)[C@H](OC)CN(C)C(=O)c2cc(NC(=O)NC(C)C)ccc2OC[C@H]1C	-5	25
C[C@@H]1CN([C@@H](C)CO)C(=O)c2cc(C3=CCCC3)cnc2O[C@@H]1CN(C)C(=O)c1ccccn1	0	0
COc1ccc(-c2ccccc2[C@H]2[C@@H](C#N)N(C(=O)NC3CCCCC3)[C@H]2CO)cc1	8	-90*
Cc1ccc(S(=O)(=O)N(C)C[C@@H]2Oc3ccc(NC(=O)Cc4cn(C)c5ccccc45)cc3CC(=O)N([C@@H](C)CO)C[C@@H]2C)cc1	0	-77
C[C@@H]1CN([C@H](C)CO)C(=O)c2cc(NC(=O)Nc3ccc(C(F)(F)F)cc3)ccc2O[C@@H](C)CCCCO[C@H]1CN(C)S(=O)(=O)c1cn(C)cn1	-5	-31
CCCc1cn(CC[C@H]2CC[C@@H](NC(=O)CCN3CCCCC3)[C@@H](CO)O2)nn1	-3	6
COc1cccc(-c2ccc([C@H]3[C@@H](CO)N4C(=O)CN(C(=O)NC(C)C)C[C@@H]34)cc2)c1	-1	-10
C[C@H](CO)N1C[C@H](C)[C@@H](CN(C)Cc2ccccc2)OCCCC[C@H](C)Oc2ccc(NC(=O)Nc3cccc4ccccc34)cc2C1=O	16	-6
COc1ccc2c3c([nH]c2c1)[C@@H](CO)N(C)CC31CN(S(=O)(=O)c2ccc(C)cc2)C1	-3	-52
Cc1ccc(-c2ccc3c(c2)O[C@H](CN(C)C(=O)C2CCCCC2)[C@H](C)CN([C@H](C)CO)S3(=O)=O)cc1	x	-29
C[C@@H]1CCCCO[C@H](CN(C)C(=O)Nc2cccc3ccccc23)[C@@H](C)CN([C@@H](C)CO)C(=O)c2cc(NC(=O)Cc3ccccc3)ccc2O1	5	-69
CN(C)c1ccc2c(c1)[C@@H]1C[C@H](CC(=O)NCc3ccccc3F)O[C@H](CO)[C@@H]1O2	-3	18
COc1cccc(-c2ccc3c(c2)[C@H]2[C@H](CCN2C(=O)Nc2ccccc2OC)[C@H](CO)N3C)c1	14	-26
C[C@H]1CN([C@@H](C)CO)C(=O)CCCn2nncc2CO[C@@H]1CN(C)C(=O)Nc1ccc(N2CCCCC2)cc1	-3	-90*!
C[C@@H]1CN([C@@H](C)CO)C(=O)c2cc(NC(=O)Cc3ccccc3)ccc2O[C@@H](C)CCCCO[C@H]1CN(C)C(=O)C1CCCCC1	-2	-56
C[C@@H]1CN([C@H](C)CO)C(=O)c2cc(NC(=O)c3ccccc3)ccc2O[C@@H](C)CCCCO[C@@H]1CN(C)S(=O)(=O)c1ccc(Cl)cc1	11	-82*
COc1ccc(CN(C)C[C@H]2OCCCC[C@H](C)Oc3ccc(NC(=O)Nc4ccc(C(F)(F)F)cc4)cc3C(=O)N([C@@H](C)CO)C[C@H]2C)cc1	8	-75
O=C(N[C@@H]1CC[C@H](CCNC(=O)c2ccccc2F)O[C@@H]1CO)c1ccc2c(c1)OCO2	-3	-1
CCCc1cn(CC[C@H]2CC[C@@H](NS(=O)(=O)c3ccc(-c4ccccc4)cc3)[C@H](CO)O2)nn1	-10	-94*
COc1ccc(NC(=O)N2CC[C@@H]3[C@H]2c2cc(Br)ccc2N(C)[C@@H]3CO)cc1	-100*	1
COc1ccc(NC(=O)N(C)C[C@@H]2Oc3cc(-c4ccc(C)cc4)ccc3S(=O)(=O)N([C@H](C)CO)C[C@@H]2C)cc1	-2	-90*
CCS(=O)(=O)N1CCCCN2[C@@H](CO)[C@H](c3ccc(C#Cc4ccccc4OC)cc3)[C@@H]2C1	60	-15
COc1cccc(NC(=O)Nc2ccc3c(c2)C(=O)N(C)C[C@@H](OC)[C@@H](C)CN(C)[C@H](C)CO3)c1	2	-11
COc1ccc2c3c(n(C)c2c1)[C@@H](CO)N(Cc1cccc(Cl)c1)CC31CCN(C(C)=O)CC1	-1	-38
COc1ccc2c3c([nH]c2c1)[C@H](CO)N(S(=O)(=O)c1ccccc1)CC31CCN(C)CC1	2	-46
CC(=O)N[C@H]1CC[C@@H](CC(=O)NCC2CCCCC2)O[C@H]1CO	0	4
Fc1cccc(-c2ccc(C3[C@@H]4CN(Cc5ccccc5F)C[C@H]3N4)cc2)c1 (some centres not stated)	-101*	-33
COc1ccc2c3c([nH]c2c1)[C@H](CO)N(S(C)(=O)=O)CC31CCN(C(=O)Nc2ccccc2)CC1	0	-83*
C[C@@H]1CN([C@H](C)CO)C(=O)c2cc(NC(=O)C3CCCCC3)ccc2O[C@@H](C)CCCCO[C@H]1CN(C)S(=O)(=O)c1ccc(Cl)cc1	-6	-83*
